Laboratory results taken from the supplement of paper PMC10849652.
Targets with a hit are over-represented here; the source holds about 8,800 in all. About 0.5% of all pairs of compound and target were hits. Unmarked numbers belong to inactive results.

Chain of UniProt P32780 (P32780 whole entry, looked up): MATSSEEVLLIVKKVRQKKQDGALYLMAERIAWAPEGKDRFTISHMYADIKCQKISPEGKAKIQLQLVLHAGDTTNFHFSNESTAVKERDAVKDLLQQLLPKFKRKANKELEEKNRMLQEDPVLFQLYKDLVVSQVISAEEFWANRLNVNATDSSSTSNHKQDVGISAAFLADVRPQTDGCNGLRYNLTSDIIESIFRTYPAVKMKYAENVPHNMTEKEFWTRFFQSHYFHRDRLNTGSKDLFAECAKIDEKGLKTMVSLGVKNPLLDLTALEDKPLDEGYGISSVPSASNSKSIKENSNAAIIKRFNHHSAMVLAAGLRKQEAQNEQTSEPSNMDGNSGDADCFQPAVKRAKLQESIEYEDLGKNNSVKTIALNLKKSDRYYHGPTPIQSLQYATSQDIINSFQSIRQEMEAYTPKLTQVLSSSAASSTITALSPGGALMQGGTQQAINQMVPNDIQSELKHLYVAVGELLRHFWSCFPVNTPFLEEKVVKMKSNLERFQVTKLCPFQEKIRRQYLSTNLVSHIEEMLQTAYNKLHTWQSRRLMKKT
Chain of UniProt P22692 (P22692 whole entry, looked up): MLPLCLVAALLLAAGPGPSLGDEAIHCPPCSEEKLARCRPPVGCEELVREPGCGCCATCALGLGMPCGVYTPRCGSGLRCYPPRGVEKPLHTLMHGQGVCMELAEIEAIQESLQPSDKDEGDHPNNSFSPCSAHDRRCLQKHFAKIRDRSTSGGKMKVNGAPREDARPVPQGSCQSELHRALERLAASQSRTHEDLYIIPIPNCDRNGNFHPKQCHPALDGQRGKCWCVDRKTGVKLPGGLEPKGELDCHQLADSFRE
Chain of UniProt Q8TDG4 (Q8TDG4 whole entry, looked up): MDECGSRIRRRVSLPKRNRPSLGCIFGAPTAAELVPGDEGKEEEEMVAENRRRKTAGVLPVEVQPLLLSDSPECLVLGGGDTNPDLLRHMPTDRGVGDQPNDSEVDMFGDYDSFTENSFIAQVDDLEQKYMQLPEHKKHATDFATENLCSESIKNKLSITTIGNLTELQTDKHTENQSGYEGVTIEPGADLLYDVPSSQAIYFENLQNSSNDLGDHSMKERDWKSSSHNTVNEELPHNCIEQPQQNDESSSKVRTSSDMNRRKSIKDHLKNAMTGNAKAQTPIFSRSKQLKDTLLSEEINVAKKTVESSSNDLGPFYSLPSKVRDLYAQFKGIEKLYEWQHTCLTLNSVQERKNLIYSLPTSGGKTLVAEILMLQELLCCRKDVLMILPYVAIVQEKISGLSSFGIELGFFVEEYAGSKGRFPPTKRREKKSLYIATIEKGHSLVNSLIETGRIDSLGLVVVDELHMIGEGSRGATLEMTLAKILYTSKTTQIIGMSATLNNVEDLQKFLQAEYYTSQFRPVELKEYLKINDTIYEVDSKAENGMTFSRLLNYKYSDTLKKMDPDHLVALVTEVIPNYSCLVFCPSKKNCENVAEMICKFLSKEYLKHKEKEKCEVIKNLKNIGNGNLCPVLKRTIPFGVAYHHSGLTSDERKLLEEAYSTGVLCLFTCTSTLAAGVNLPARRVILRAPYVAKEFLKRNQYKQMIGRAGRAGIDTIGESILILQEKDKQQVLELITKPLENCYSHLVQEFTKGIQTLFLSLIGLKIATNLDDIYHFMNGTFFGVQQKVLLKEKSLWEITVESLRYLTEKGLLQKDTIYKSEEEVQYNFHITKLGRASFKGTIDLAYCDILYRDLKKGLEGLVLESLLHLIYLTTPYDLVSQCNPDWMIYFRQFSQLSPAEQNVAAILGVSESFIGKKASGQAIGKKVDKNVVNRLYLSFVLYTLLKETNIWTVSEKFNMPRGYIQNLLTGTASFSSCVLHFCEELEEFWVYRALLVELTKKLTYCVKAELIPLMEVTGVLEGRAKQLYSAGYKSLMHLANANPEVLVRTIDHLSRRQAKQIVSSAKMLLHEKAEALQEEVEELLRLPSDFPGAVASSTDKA
Chain of UniProt Q9H4A6 (Q9H4A6 whole entry, looked up): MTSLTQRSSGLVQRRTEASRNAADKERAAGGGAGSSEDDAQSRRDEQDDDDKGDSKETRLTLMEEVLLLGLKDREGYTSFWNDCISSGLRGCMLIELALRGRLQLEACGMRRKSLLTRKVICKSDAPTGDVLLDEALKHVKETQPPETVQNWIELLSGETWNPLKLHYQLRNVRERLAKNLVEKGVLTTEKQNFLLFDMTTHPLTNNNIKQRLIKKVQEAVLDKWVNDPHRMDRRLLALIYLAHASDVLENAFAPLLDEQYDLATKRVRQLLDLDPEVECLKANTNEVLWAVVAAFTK
Chain of UniProt P78347 (P78347 whole entry, looked up): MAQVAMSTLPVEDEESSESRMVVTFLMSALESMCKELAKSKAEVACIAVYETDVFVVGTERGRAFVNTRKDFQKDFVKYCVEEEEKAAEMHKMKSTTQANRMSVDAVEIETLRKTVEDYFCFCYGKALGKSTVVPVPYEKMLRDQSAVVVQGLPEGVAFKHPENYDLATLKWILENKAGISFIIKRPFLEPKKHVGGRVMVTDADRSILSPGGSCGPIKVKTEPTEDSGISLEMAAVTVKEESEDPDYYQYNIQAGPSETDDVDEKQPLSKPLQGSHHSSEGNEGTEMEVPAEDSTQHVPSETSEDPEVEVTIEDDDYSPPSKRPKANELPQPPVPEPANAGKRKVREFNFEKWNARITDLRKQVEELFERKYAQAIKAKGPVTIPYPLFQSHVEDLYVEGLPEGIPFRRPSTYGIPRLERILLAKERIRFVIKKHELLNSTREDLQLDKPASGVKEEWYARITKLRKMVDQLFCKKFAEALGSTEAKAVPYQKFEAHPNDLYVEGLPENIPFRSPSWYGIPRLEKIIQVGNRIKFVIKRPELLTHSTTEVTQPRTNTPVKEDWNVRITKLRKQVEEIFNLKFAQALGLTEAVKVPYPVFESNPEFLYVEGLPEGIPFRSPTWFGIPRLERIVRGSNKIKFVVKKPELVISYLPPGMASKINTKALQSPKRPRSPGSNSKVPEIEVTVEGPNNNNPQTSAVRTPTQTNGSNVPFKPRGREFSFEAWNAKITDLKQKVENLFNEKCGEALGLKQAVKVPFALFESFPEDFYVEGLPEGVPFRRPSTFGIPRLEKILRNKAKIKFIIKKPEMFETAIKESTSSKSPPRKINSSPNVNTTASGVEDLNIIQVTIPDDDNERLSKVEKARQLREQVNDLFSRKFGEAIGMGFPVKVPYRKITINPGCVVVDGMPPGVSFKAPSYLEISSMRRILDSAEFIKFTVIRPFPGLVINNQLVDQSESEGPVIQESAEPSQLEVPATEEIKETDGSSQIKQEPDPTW
Chain of UniProt P41229 (P41229 whole entry, looked up): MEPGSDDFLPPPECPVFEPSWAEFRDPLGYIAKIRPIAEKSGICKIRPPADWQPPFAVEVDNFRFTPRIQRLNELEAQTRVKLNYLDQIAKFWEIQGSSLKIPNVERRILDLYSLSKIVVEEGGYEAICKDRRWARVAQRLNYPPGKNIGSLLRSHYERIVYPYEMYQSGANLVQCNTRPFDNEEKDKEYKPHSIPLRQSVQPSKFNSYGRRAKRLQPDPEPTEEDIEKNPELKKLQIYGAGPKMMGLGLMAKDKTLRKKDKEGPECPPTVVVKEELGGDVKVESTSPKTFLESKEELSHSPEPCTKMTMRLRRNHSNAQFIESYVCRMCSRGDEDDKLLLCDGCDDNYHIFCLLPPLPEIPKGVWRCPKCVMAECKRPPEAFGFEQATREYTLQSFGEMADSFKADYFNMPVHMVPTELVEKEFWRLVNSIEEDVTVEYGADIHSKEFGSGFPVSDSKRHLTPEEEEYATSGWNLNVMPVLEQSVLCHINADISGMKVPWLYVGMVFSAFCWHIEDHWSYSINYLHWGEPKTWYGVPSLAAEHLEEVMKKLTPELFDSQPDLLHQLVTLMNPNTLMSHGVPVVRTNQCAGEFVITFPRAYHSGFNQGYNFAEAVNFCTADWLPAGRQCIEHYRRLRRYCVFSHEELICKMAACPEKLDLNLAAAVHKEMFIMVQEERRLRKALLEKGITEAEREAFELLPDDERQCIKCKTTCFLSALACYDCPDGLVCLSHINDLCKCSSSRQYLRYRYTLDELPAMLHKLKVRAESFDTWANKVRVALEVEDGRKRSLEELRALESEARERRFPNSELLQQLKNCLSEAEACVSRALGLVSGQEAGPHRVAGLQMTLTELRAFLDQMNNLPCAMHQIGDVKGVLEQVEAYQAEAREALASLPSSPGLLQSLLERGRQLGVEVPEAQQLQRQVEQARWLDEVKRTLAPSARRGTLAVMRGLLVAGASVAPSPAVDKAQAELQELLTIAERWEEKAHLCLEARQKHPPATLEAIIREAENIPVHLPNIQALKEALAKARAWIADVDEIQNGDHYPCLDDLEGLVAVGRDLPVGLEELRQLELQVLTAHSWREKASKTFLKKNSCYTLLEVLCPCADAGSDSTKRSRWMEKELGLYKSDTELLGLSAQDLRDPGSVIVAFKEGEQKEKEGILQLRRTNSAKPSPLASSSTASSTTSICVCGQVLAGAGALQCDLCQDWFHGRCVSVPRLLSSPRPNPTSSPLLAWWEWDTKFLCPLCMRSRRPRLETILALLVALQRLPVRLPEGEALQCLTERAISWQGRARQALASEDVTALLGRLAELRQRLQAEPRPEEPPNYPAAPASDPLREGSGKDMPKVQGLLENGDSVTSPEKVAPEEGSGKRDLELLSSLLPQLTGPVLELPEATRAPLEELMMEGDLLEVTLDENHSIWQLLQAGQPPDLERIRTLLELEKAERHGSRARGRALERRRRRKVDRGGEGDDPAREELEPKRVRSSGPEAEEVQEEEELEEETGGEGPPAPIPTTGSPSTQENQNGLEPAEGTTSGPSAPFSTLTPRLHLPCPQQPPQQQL
Chain of UniProt P28161 (P28161 whole entry, looked up): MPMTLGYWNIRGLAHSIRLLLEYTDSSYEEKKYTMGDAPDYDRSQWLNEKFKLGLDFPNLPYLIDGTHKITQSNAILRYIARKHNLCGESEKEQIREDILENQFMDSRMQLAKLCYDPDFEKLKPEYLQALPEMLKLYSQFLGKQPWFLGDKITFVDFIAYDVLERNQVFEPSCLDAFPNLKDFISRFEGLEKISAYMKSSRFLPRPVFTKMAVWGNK

The targets below were run with NCC(=O)Nc1ccc(-n2nc(C(F)(F)F)cc2-c2ccc3c(ccc4ccccc43)c2)cc1 (assay: log2 fold change, soluble protein after heating vs DMSO (PISA); higher = thermal stabilisation; K562 lysate, 10 uM; active = over 0.2 and 3.5 SD of the protein, either way, in both replicates (recomputed)).
Summary of the method: (§1)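 Following dounce homogenisation of K562 pellets in PBS pH 7.4 with 1 mM MgCl2, crude extract at 1 mg/mL protein was incubated for 30 min with 10 μM compound. Aliquots were then heated for 3 min over 48°C-58°C and pooled, NP-40 was added to 0.5% at 4°C, and soluble protein was recovered as the supernatant at 21,000xg for 90 min. Channel-sum-equalised TMTpro 16plex LC-MS/MS quantified this protein. Each value, from duplicates, is a log-two fold change in thermal stability relative to solvent controls.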
Target HELQ (UniProt Q8TDG4) has a log2 fold change of -0.003.
With HNRNPM (UniProt M0QZM1) the log2 fold change was 0.125.
IMPDH2 (UniProt H0Y4R1) gave a log2 fold change of -0.044.
For KDM6A (UniProt O15550), the log2 fold change was 0.026.
JAK3 (UniProt P52333) showed a log2 fold change of -0.319.
HYDIN (UniProt Q4G0P3) gave a log2 fold change of 0.028.
In the case of GSTM2 (UniProt P28161), the log2 fold change is reported as 0.017.
GPA33 (UniProt Q99795) gave a log2 fold change of 0.041.
With HERC2 (UniProt O95714) the log2 fold change was 0.04.
With ITGB1BP2 (UniProt Q9UKP3) the log2 fold change was 0.053.
KIAA0930 isoform 2 (UniProt Q6ICG6) gave a log2 fold change of 0.046.
IPP (UniProt Q9Y573) was tested, and the log2 fold change was 0.04.
KDM1A (UniProt O60341) gave a log2 fold change of 0.01.
For HDAC2 (UniProt Q92769), the log2 fold change was 0.001.
HADH isoform 2 (UniProt Q16836) was tested, and the log2 fold change was 0.
Target GOLPH3 (UniProt Q9H4A6) has a log2 fold change of -0.06.
In the case of GTF2I (UniProt P78347), the log2 fold change is reported as -0.001.
GTPBP6 (UniProt O43824) was tested, and the log2 fold change was 0.069.
For KDM5C (UniProt P41229), the log2 fold change was 0.039.
For GTF2A1 (UniProt P52655), the log2 fold change was -0.029.
GTF2H1 (UniProt P32780) showed a log2 fold change of -0.019.

Each target was assayed with O=C(CCCCCCC(=O)Nc1ccccc1)NO [vorinostat] in the same assay as above.
Summary of the method: as §1
In the case of HELQ (UniProt Q8TDG4), the log2 fold change is reported as 0.001.
IRS2 (UniProt Q9Y4H2) was tested, and the log2 fold change was -0.034.
HNRNPUL1 (UniProt M0R247) gave a log2 fold change of 0.197.
Work on IGFBP4 (UniProt P22692) yielded a log2 fold change of 0.049.
KDM6A (UniProt O15550) was tested, and the log2 fold change was -0.299 (active).
With GSTM2 (UniProt P28161) the log2 fold change was 0.323 (active).
GPA33 (UniProt Q99795) was tested, and the log2 fold change was 0.14.
ISL2 (UniProt Q96A47) gave a log2 fold change of -0.026.
For ITPRIP (UniProt Q8IWB1), the log2 fold change was -0.33.
HERC2 (UniProt O95714) was tested, and the log2 fold change was -0.006.
In the case of IPP (UniProt Q9Y573), the log2 fold change is reported as -0.633 (active).
Work on GNB4 (UniProt Q9HAV0) yielded a log2 fold change of 0.006.
With HSPBAP1 (UniProt Q96EW2) the log2 fold change was -0.07.
In the case of ITPR2 (UniProt Q14571), the log2 fold change is reported as -0.965 (active).
Target KDM1A (UniProt O60341) has a log2 fold change of -0.163.
For HADH isoform 2 (UniProt Q16836), the log2 fold change was -0.029.
With HMGA1 isoform 2 (UniProt P17096) the log2 fold change was 0.205.
GOLPH3 (UniProt Q9H4A6) gave a log2 fold change of -0.06.
Target HSPA8 (UniProt E9PN89) has a log2 fold change of -0.01.
In the case of GTF2I (UniProt P78347), the log2 fold change is reported as -0.287 (active).
In the case of KDM5C (UniProt P41229), the log2 fold change is reported as -0.282 (active).
Target GTF2A1 (UniProt P52655) has a log2 fold change of 0.094.
For GTF2H1 (UniProt P32780), the log2 fold change was -0.412 (active).

These targets were tested with O=C(O)c1ccc2c(c1)nc(Nc1cccc(Cl)c1)c1ccncc12 [silmitasertib] in the same assay as above.
Summary of the method: as §1
HELQ (UniProt Q8TDG4) was tested, and the log2 fold change was 0.076.
With IRS2 (UniProt Q9Y4H2) the log2 fold change was -0.065.
Target HNRNPUL1 (UniProt M0R247) has a log2 fold change of -0.037.
Work on IGFBP4 (UniProt P22692) yielded a log2 fold change of -0.026.
Work on KDM6A (UniProt O15550) yielded a log2 fold change of -0.059.
GSTM2 (UniProt P28161) was tested, and the log2 fold change was 0.378 (active).
GPA33 (UniProt Q99795) gave a log2 fold change of 0.051.
In the case of ISL2 (UniProt Q96A47), the log2 fold change is reported as 0.04.
Target ITPRIP (UniProt Q8IWB1) has a log2 fold change of 0.095.
HERC2 (UniProt O95714) was tested, and the log2 fold change was -0.076.
With IPP (UniProt Q9Y573) the log2 fold change was 0.205.
In the case of GNB4 (UniProt Q9HAV0), the log2 fold change is reported as 0.017.
For HSPBAP1 (UniProt Q96EW2), the log2 fold change was 0.044.
With ITPR2 (UniProt Q14571) the log2 fold change was 0.024.
Work on KDM1A (UniProt O60341) yielded a log2 fold change of 0.009.
HDAC2 (UniProt Q92769) showed a log2 fold change of -0.002.
HADH isoform 2 (UniProt Q16836) was tested, and the log2 fold change was 0.005.
Target HMGA1 isoform 2 (UniProt P17096) has a log2 fold change of -0.047.
In the case of GOLPH3 (UniProt Q9H4A6), the log2 fold change is reported as -0.001.
For HSPA8 (UniProt E9PN89), the log2 fold change was 0.016.
Target GTF2I (UniProt P78347) has a log2 fold change of 0.091.
KDM5C (UniProt P41229) gave a log2 fold change of 0.015.
GTF2A1 (UniProt P52655) was tested, and the log2 fold change was -0.043.
With GTF2H1 (UniProt P32780) the log2 fold change was 0.

These targets were tested with O=C1NC(=O)C(c2cnc3ccccn23)=C1c1cn2c3c(cc(F)cc13)CN(C(=O)N1CCCCC1)CC2 in the same assay as above.
Summary of the method: as §1
In the case of HELQ (UniProt Q8TDG4), the log2 fold change is reported as 0.017.
In the case of IRS2 (UniProt Q9Y4H2), the log2 fold change is reported as 0.14.
IGFBP4 (UniProt P22692) gave a log2 fold change of 0.023.
HNRNPM (UniProt M0QZM1) gave a log2 fold change of 0.038.
GPLD1 (UniProt P80108) showed a log2 fold change of 0.366.
IMPDH2 (UniProt H0Y4R1) was tested, and the log2 fold change was 0.05.
Target KDM6A (UniProt O15550) has a log2 fold change of -0.009.
JAK3 (UniProt P52333) gave a log2 fold change of -0.002.
With ISL2 (UniProt Q96A47) the log2 fold change was 0.179.
For HOMER3 (UniProt Q9NSC5), the log2 fold change was -0.022.
With HERC2 (UniProt O95714) the log2 fold change was -0.009.
KIAA0930 isoform 2 (UniProt Q6ICG6) gave a log2 fold change of -0.057.
GNB4 (UniProt Q9HAV0) gave a log2 fold change of -0.059.
HSPBAP1 (UniProt Q96EW2) gave a log2 fold change of -0.014.
KDM1A (UniProt O60341) was tested, and the log2 fold change was -0.009.
For HDAC2 (UniProt Q92769), the log2 fold change was 0.057.
HADH isoform 2 (UniProt Q16836) was tested, and the log2 fold change was 0.006.
HNRNPD (UniProt D6RF44) showed a log2 fold change of -0.04.
For HMGA1 isoform 2 (UniProt P17096), the log2 fold change was 0.128.
GOLPH3 (UniProt Q9H4A6) was tested, and the log2 fold change was 0.023.
For HSPA8 (UniProt E9PN89), the log2 fold change was -0.017.
GTF2I (UniProt P78347) was tested, and the log2 fold change was -0.005.
Work on KDM5C (UniProt P41229) yielded a log2 fold change of 0.
Work on GTF2A1 (UniProt P52655) yielded a log2 fold change of 0.052.
GTF2H1 (UniProt P32780) showed a log2 fold change of -0.024.
